Coupling enz: counter-screen for Giardia aldolase inhibitors: coupling enzyme system. activity change, negative = inhibition, % at 58.2 µM, hits read low. AID 2472. coupling enzyme system counterscreen, AmpLite Red fluorescence. 290,000 compounds, 0.67% hits; in the data active means activity change below about -30%; further: on the % scale 0 is the no-effect control and ±100 the full control effect
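Compounds tested against the coupling enzymes alone at 57.5 uM final; readout was AmpLite Red fluorescence (525/598 nm) after 20 min at RT.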
TRb-SRC2 inh: TRbeta-SRC2 interaction inhibition; P10828; 280,000 compounds, 0.065% hits; Potency, µM (doses to about 106 µM), for the others: at the top dose activity change, negative = inhibition, usual class: inhibitors; AID 1469; TRbeta-SRC2 peptide binding, fluorescence polarization; receptor liganded with 1 µM T3;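 further: potency means the concentration at half of the fitted maximal effect; plate controls were bound peptide for no effect and peptide without receptor for full effect; nearly all actives have a fitted effect of over 50% in size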
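Decrease in fluorescence polarization of 20 nM Texas Red SRC2 coactivator peptide flagged inhibition of its binding to 0.6 uM TRb LBD; 1 uM T3 included, incubation 5 hr, ex 555/em 632 nm.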
NPSR antagonist: neuropeptide S receptor (human) antagonism, cAMP | CHO-NPSR cells, cAMP TR-FRET, antagonist mode | Potency, µM (highest dose often 38.3 µM), for the others: at the highest dose activity change, negative = inhibition, usual class: inhibitors | 220,000 compounds, 1% hits; further: potency means the concentration at half of the fitted maximal effect; on the % scale 0 is the no-effect control and ±100 the full control effect; nearly all actives have a fitted effect of over 50% in size
TCR act: activators of T cell receptors; 330,000 tested, under 10 active; Potency, µM (top dose mostly 9.22 µM), inactives show top-dose activation of IL-2 secretion, actives largely listed as activators; primary human leukocytes, anti-CD3, IL-2 HTRF, 48 h; further: % of control where 0% means no effect
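Activity was scored as IL-2 release from primary human leukocytes given only a TCR signal (a-CD3 beads) plus compound for 48 hr. Detection used a two-antibody HTRF format read at 665nm.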
TSHR antag: human thyrotropin receptor antagonism | TSHR-expressing cells, TSH-stimulated cAMP HTRF, 2 h; active compounds read low | activity change, negative = inhibition, % at 11.5 µM | 330,000 compounds, 0.2% hits | AID 504810;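 active means activity change below a set negative limit, meaning inhibition stronger than a set level, cut at about -70% in these data; inconclusive means activity change between two set negative limits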; further: on the % scale 0 is the no-effect control and ±100 the full control effect
Target sequence (P16473 whole entry, looked up): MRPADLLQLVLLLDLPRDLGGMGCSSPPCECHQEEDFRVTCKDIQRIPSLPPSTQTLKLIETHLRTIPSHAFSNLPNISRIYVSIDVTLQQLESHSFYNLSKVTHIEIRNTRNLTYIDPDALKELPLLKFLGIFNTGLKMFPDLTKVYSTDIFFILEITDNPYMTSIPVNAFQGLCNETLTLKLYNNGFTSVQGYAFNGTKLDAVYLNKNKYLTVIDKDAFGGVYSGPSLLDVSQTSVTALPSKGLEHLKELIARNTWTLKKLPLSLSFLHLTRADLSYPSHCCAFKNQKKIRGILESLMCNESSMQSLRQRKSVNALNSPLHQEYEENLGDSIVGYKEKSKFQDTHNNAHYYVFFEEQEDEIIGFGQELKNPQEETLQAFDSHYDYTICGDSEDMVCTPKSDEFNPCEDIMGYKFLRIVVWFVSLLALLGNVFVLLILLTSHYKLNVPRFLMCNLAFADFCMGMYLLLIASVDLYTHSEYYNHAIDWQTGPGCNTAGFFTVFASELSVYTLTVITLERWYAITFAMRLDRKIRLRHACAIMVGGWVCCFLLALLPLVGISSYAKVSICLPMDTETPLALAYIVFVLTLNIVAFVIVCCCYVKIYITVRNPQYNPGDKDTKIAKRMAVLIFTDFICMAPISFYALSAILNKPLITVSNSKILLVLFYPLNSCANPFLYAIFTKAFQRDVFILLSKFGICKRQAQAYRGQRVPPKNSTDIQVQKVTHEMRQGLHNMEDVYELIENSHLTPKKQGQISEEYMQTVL
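TSHR-expressing cells, 200/well, pre-treated with compound, then stimulated with EC80 TSH (4nM final) for 2 hours at 37 deg C. cAMP measured by competitive HTRF: anti-cAMP cryptate antibody in lysis buffer plus cAMP-d2, read after 30 minutes at room temperature.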
TR SRC2 fluor cs: alters Texas Red total fluorescence, flagging assay interference; AID 1479; Potency, µM (titrated, usually from 106 µM), for inactives: at the top dose fluorescence change, negative = quenching; 280,000 compounds, 0.29% hits; TRb/SRC2 Texas Red total fluorescence interference; active means well fitted curve in either direction with a large enough effect; inconclusive means small, poorly fitted or top-dose-only effect; further: potency means the concentration at half of the fitted maximal effect; on the % scale 0 is the no-effect control and ±100 the full control effect
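Human TRβ ligand-binding domain (0.6 uM) and Texas Red SRC2 peptide (20 nM) in Tris buffer with 1 uM T3 and 5% DMSO were incubated with pinned compound for 5 hr at ambient temperature. Total fluorescence was computed as S + 2P (555/632 nm).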
The depositor's hits bear a star; [ ] = another dose, or the depositor's remark. Hits are enriched below; roughly 1% of the tested compounds scored in any of these assays. Unless noted, the call rests on the fitted dose curve; in most records, active means well fitted curve in the direction sought with a large enough effect; inconclusive means small, poorly fitted or top-dose-only effect, or another doubt; inactive means no such curve, though single readings can be large; an effect the other way counts as inactive or inconclusive.

For CCOC(=O)c1ccc(NC(=O)c2nc(S(=O)(=O)Cc3ccccc3)ncc2Cl)cc1 the results were TRb-SRC2 inh -0.6%, TCR act -0.6%, TSHR antag inconclusive and TR SRC2 fluor cs -2.0%.
`CC(C)c1ccc(N2C(=O)C3C4C=CC(CC4)C3C2=O)cc1` (configuration not stated) gave Coupling enz -1.4 and TSHR antag -3.4.
Screening CCCCOC(=O)[C@@H](C)Oc1ccc(Oc2ccc(C(F)(F)F)cn2)cc1 returned TRb-SRC2 inh -4.2%[201 µM] and TR SRC2 fluor cs -4.1%[201 µM].
Screening C1=Nc2ccccc2CN1c1ccccc1 returned Coupling enz 2.5, TRb-SRC2 inh 7.7%, NPSR antagonist 16.4%, TCR act -4.8%[46.1 µM], TSHR antag 11.5 and TR SRC2 fluor cs 1.2%.
c1ccc2[nH]c3cc4ncnc4cc3nc2c1 was read as Coupling enz -42.6*, TRb-SRC2 inh 5.8%, NPSR antagonist -47.2%, TCR act 3.7%[46.1 µM], TSHR antag -15.3 and TR SRC2 fluor cs -11.1%.
`COC(=O)c1ccc(NC(=O)N2CCN(c3nnc(C)c4c(C)n(-c5ccccc5)nc34)CC2)cc1` gave TRb-SRC2 inh 1.7% and TR SRC2 fluor cs -9.0%.
`CNc1sc(C(=O)c2ccc(F)cc2)c(N)c1-c1nc2ccccc2s1` gave Coupling enz -0.4, TRb-SRC2 inh 3.2%, NPSR antagonist inconclusive, TCR act 0.9%, TSHR antag -9.9 and TR SRC2 fluor cs -1.6%.
Screening CCn1c(C)nc2cc(C(=O)NNC(=S)Nc3ccc(Cl)cc3Cl)ccc21 returned Coupling enz -2.9, TRb-SRC2 inh -20.6%[53 µM], NPSR antagonist -14.3%[46.1 µM], TCR act -0.3%[46.1 µM], TSHR antag 9.6 and TR SRC2 fluor cs 8.91µM*[quencher].
For Cc1ccc(C(=O)NC(=S)N2CCN(c3ccc([N+](=O)[O-])cc3)CC2)cc1 the results were Coupling enz 0.1, TRb-SRC2 inh 0.6%, NPSR antagonist -26.2%, TCR act 5.2%[46.1 µM], TSHR antag -11.4 and TR SRC2 fluor cs 1.0%.
O=C(CSc1cccc[n+]1[O-])c1cc2ccccc2o1 was read as Coupling enz -0.3, TRb-SRC2 inh 9.4%, NPSR antagonist 7.94µM*, TCR act -15.7%, TSHR antag -3.7 and TR SRC2 fluor cs 0.8%.
`CN1c2cccc3cccc(c23)N(C)C1c1cccs1` gave Coupling enz -37.0*, TRb-SRC2 inh -5.1%, NPSR antagonist -16.7%[46.1 µM], TCR act 0.6%, TSHR antag 4.1 and TR SRC2 fluor cs -2.4%.
For O=C(NCc1ccccc1)c1sc(=S)n2c1[nH]c(=O)c1ccccc12 the results were TRb-SRC2 inh 4.0%, NPSR antagonist -6.9%[46.1 µM], TCR act -2.1%, TSHR antag -78.7* and TR SRC2 fluor cs -11.5%.
`O=C(O)CN(CCCN(CC(=O)O)CC(=O)O)CC(=O)O` gave TRb-SRC2 inh 0.8%[201 µM] and TR SRC2 fluor cs -0.8%[201 µM].
Screening CCOC(=O)C1=C(C)N(c2ccccc2)C(=O)/C1=C\c1ccc(O)c(OC)c1 returned Coupling enz 2.9, TRb-SRC2 inh 7.6%, NPSR antagonist -30.5%, TCR act -1.5%, TSHR antag 20.0 and TR SRC2 fluor cs -4.2%.
For Cn1c(COc2ccc(Br)cc2)nnc1SC1CCc2ccccc2C1=O (configuration not stated) the results were Coupling enz -56.6*, TRb-SRC2 inh -1.5%, NPSR antagonist -47.3%, TCR act -1.7%[46.1 µM], TSHR antag 16.2 and TR SRC2 fluor cs inconclusive.
Screening Cc1ccc(C2C(C#N)=C(N)SC(N)=C2C#N)c(C)c1 returned Coupling enz -41.1*, TRb-SRC2 inh 0.2%, NPSR antagonist -9.8%[46.1 µM], TCR act -12.5%, TSHR antag -15.5 and TR SRC2 fluor cs 0.5%.
`COc1ccc(C2/C=C\CN(C(=O)Nc3ccccc3-c3ccccc3)CC(=O)N2Cc2ccc(F)cc2)cc1` (configuration not stated) gave Coupling enz -0.8, TRb-SRC2 inh 2.2%, NPSR antagonist 10µM*, TCR act -4.6%, TSHR antag 1.6 and TR SRC2 fluor cs -0.8%.
`CCC(Sc1nc2nccnc2c(=O)n1Cc1ccc(C)cc1)C(=O)NC1CCCCC1` (configuration not stated) gave TRb-SRC2 inh 1.5% and TR SRC2 fluor cs 5.6%.
Screening CCOC(=O)c1ccc(COC(=O)c2ccc3c(c2)-c2ccccc2C3=O)cc1 returned Coupling enz -1.0, TRb-SRC2 inh 0.5%, NPSR antagonist -2.6%[46.1 µM], TCR act 2.9%, TSHR antag -5.1 and TR SRC2 fluor cs -2.4%.
Screening O=C(O)c1cccc(N2C(=O)/C(=C/c3ccc([N+](=O)[O-])cc3)C=C2c2ccccc2)c1 returned Coupling enz 14.7, TRb-SRC2 inh -6.9%, NPSR antagonist 5.01µM*, TCR act -2.4%, TSHR antag -5.3 and TR SRC2 fluor cs -4.7%.
`CC(C)OCCCn1c(=S)[nH]c2ccc(N3CCOCC3)cc2c1=O` gave Coupling enz -43.7*, TRb-SRC2 inh 4.1%, NPSR antagonist 14.7%[46.1 µM], TCR act -6.9%, TSHR antag -5.8 and TR SRC2 fluor cs -2.6%.
CCn1c(C(=O)N2CCC(C(=O)NCCc3ccc(OC)cc3OC)CC2)cc2sccc21 was read as TRb-SRC2 inh -9.7% and TR SRC2 fluor cs 22.4µM*[quencher].
For CCN(C/C=C/C#CC(C)(C)C)Cc1cccc(OCc2cc(-c3ccsc3)cs2)c1 the results were Coupling enz -4.4, TRb-SRC2 inh 0.5% and TR SRC2 fluor cs 13.6%.
Screening CCCc1ccc(/C=C2\C(=O)c3ccccc3C(O)=C2C(=O)OCC)cc1 returned Coupling enz -37.2*, TRb-SRC2 inh -1.9%, NPSR antagonist inconclusive, TSHR antag -9.6 and TR SRC2 fluor cs -5.7%.
For CC(=O)C1=C(C)NC(SCC(=O)c2cc(Cl)ccc2Cl)=C(C#N)C1c1ccco1 (configuration not stated) the results were Coupling enz -23.7, TRb-SRC2 inh -10.7%, NPSR antagonist 10µM*, TCR act -1.3%, TSHR antag -13.8 and TR SRC2 fluor cs 2.9%.
`COc1ccc(-c2cc(C(F)(F)F)n3nc(C(=O)Nc4cccc(Cl)c4Cl)cc3n2)cc1OC` gave TRb-SRC2 inh -25.2%[53 µM] and TR SRC2 fluor cs 0.0355µM*[quencher].
COc1cc(/C=C2/SC(=O)NC2=O)ccc1Oc1ccc([N+](=O)[O-])cc1[N+](=O)[O-] was read as Coupling enz 5.0, TRb-SRC2 inh 3.6%, NPSR antagonist 12.6µM*, TCR act 1.5%, TSHR antag -21.4 and TR SRC2 fluor cs -1.1%.
Screening CCCN(CCC)c1c([N+](=O)[O-])cc(C(F)(F)F)c(N)c1[N+](=O)[O-] returned TRb-SRC2 inh -1.9%[201 µM] and TR SRC2 fluor cs -2.0%[201 µM].
Screening CS(=O)c1nc(-c2ccc(Br)cc2)cc(-c2ccccc2)c1C#N (configuration not stated) returned Coupling enz 7.2, TRb-SRC2 inh 6.9%, NPSR antagonist 12.6µM*, TCR act -3.0%, TSHR antag -73.4* and TR SRC2 fluor cs -5.1%.
`Cc1ccc(OC(=O)Nc2ccccc2)cc1` gave Coupling enz -0.4, TRb-SRC2 inh 5.9%, NPSR antagonist 6.9%, TCR act 4.3%, TSHR antag 2.3 and TR SRC2 fluor cs -0.5%.

High-throughput results (PubChem)
